Compound activity: PubChem BioAssay, The Scripps Research Institute Molecular Screening Center
CHO-K1 Ca antag = nonselective inhibitor or artifact in parental CHO-K1 cells. ATP-induced calcium, Fluo-8 fluorescence. inhibition, % at 3 µM. 360,000 tested, 0.6% active;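 active = inhibition above a per-plate cutoff, the plate's mean sample inhibition plus 3 SD, cut at about 24% in these data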
M1 antag = human M1 muscarinic receptor antagonists, primary screen, CHO-K1 cells, Fluo-8 calcium fluorescence, 1536-well. 360,000 tested, 1.3% active. inhibition, % at 3 µM. CHO-K1 hM1, ACh EC80 antagonist;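 active = percent inhibition above its own plate's cutoff, namely the mean of that plate's compound wells plus 3 SD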;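 also: peak over basal fluorescence ratio during 140 s after agonist addition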
Target sequence (P11229 whole entry, looked up): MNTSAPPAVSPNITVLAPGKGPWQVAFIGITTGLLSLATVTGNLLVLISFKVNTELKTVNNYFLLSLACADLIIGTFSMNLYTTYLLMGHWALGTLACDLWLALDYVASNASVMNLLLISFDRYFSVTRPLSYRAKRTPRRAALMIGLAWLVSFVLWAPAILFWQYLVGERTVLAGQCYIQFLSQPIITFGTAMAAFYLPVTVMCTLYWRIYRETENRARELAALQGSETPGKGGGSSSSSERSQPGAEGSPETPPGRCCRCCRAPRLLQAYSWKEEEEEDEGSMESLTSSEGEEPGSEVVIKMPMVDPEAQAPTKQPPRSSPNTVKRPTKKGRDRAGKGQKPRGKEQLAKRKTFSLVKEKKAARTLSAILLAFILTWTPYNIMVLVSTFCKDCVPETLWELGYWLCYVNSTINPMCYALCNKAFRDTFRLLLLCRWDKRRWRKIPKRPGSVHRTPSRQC
CHO-K1 Ca PAM = nonselective calcium activators in parental CHO-K1 cells, primary screen, counter-screen for M1 PAM project, cell-based, Fluo-8 calcium fluorescence, full deck, 1536-well. ATP EC20; 0% at ATP EC20, 100% at ATP max. activation, % at 3 µM. 360,000 tested, 0.02% active;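 active = activation above the run cutoff, the mean activation of all test compounds plus 3 SD, cut at about 40% in these data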;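 also: peak over basal fluorescence ratio in a 140 s read after ATP addition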
M1 ag = human M1 muscarinic receptor agonists, primary screen, Fluo-8 calcium fluorescence, CHO-K1 cells, HTS; Muscarinic acetylcholine receptor M1 (Homo sapiens), P11229; activation, % at 3 µM; CHO-K1 hM1, agonist mode; 0% DMSO, 100% acetylcholine EC100; 360,000 tested, 0.33% active; AID 588814, 2011;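 active = activation above the run's mean compound activation plus 3 SD, cut at about 16% in these data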;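 also: peak over basal fluorescence ratio within a 140 s kinetic read after compound addition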
M1 PAM = human M1 muscarinic receptor positive allosteric modulators, primary screen, CHO-K1 cells, Fluo-8 calcium fluorescence, 1536-well; Muscarinic acetylcholine receptor M1 (Homo sapiens), P11229; CHO-K1 hM1, ACh EC20; 0% = ACh EC20, 100% = maximal ACh; activation, % at 3 µM; 360,000 tested, 0.088% active; AID 588819, 2011; in the data active = activation above about 19%, passing the limit was not always enough
CHO-K1 Ca ag = counter-screen for M1 agonists: effect in parental CHO-K1 cells. Fluo-8 calcium fluorescence; scaled to maximal ATP response, vehicle zero. activation, % at 3 µM. 360,000 tested, 0.48% active; in the data active = activation above about 15%;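 also: untransfected CHO-K1 host cells lacking M1 receptor as counterscreen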
Large screens that a line does not name were inactive; ! = not confirmed by another sample. Only some compounds are listed: those with a hit (about 2.3% of all), similar ones and a draw of the others.

Cc1ccc([C@@H]2CC(=O)[C@@H]3CN(S(=O)(=O)c4ccc(C)cc4)[C@H](c4ccccc4)C[C@@H]3N2S(=O)(=O)c2ccc(C)cc2)cc1	none
C=CCN(c1ccccc1)S(=O)(=O)c1ccc(Cl)c(C(=O)OCC(=O)c2[nH]c(C)c(C(C)=O)c2C)c1	CHO-K1 Ca antag 29.0, M1 antag 30.5
O=C(NCCc1ccccc1)c1ccc(NC(=O)c2cccnc2)cc1	none
CCOC(=O)N(C)c1c(CC)nc2c(OCc3ccc(F)c(F)c3)cccn12	none
Oc1ccc(C[C@@H]2CNCCN2CCc2cc(C(F)(F)F)cc(C(F)(F)F)c2)cc1	M1 PAM 25
Cc1ccc(CN2CCN(Cc3cc4ccccc4o3)CC2CCO)cc1 (stereo not given)	none
CC(C)Cn1c2c(c(O)c(C(=O)Nc3ccc(F)cc3)c1=O)CCCC2	CHO-K1 Ca antag 25.3
CCCCCCS(=O)[C@H]1CS(=O)(=O)C[C@@H]1S(=O)CCCCCC (stereo not given in full)	M1 antag 19
COc1cc(OC)c(NC(=O)CCNC(=O)Cn2cnc3ccccc3c2=O)cc1Cl	M1 PAM 26
O=C(c1ccc(COc2ccc3ccccc3c2)o1)N1N=C(C(F)F)CC1(O)C(F)F (stereo not given)	M1 antag 56
CCN(C(=O)c1ccc(C(C)(C)C)cc1)c1nnc(Cn2nnc3ccccc32)s1	CHO-K1 Ca antag 31.3, M1 antag 36.9
COc1ccc(NC(=O)c2ccc(COc3ccccc3)o2)c(OC)c1	CHO-K1 Ca PAM 42
CC(C)C(O)(C#CCN1CCCC1)c1ccccc1 (stereo not given)	M1 antag 92.3
CN(Cc1ccc(Cl)cc1)C(=O)COC(=O)CSc1ccc([N+](=O)[O-])cc1	none
CC1CCN(CC(C)OC(=O)c2ccc3c(c2)OCCO3)CC1 (stereo not given)	M1 antag 67
CN(C)c1ccc(/C=C2\SC(=S)N(Nc3ncc(C(F)(F)F)cc3Cl)C2=O)cc1	CHO-K1 Ca antag 39, M1 antag 61, M1 ag 37, CHO-K1 Ca ag 21
CCC1CCCCN1C(=O)CCCOc1ccccc1 (stereo not given)	none
CCN(CC)CC#CC(C)(C)OC(C)=O	none
CCCC1(C(=O)OC)NC(c2ccc(OC)c(OC)c2)C2C(=O)N(c3ccc4c(c3)OCO4)C(=O)C21 (stereo not given)	none
CCc1nc2ccc(C(=O)N(C)CCCN(C)C)cn2c1N(C)Cc1cc2ccccc2s1	M1 antag 38.4
COc1ccc(CN2CCC(Oc3ccc(C(=O)NCc4ccccn4)cc3)CC2)c(F)c1	M1 antag 71
O=Cc1ccccc1OCCOc1ccccc1C=O	M1 antag 82
CN(c1ccc(C(=O)NCCSCc2ccccc2)cc1)S(=O)(=O)c1ccccc1	CHO-K1 Ca antag 24.2
O=c1c2ccccc2sc2ccc(C#CC3(O)CCCCC3)cc12	none
COc1ccc(C(=O)Nc2c3c(nn2-c2ccc(Cl)cc2)CS(=O)(=O)C3)cc1	none
COc1ccccc1Nc1ncnc2c1c(C)c(C)n2CCO	none
CC(=O)c1c(C)[nH]c(C(=O)OCc2ccccc2)c1C	none
O=C(CSc1nc2[nH]ncc2c(=O)n1-c1ccccc1)NCc1cccs1	none
CC(C)(C)c1cc(CCC(=O)NNC(=S)NC(=O)c2ccccc2)cc(C(C)(C)C)c1O	CHO-K1 Ca antag 30.1, M1 antag 48.5, M1 ag 80.8, CHO-K1 Ca ag 56.4
COc1ccc(CCNC(=O)Cn2cnc3sc(C)c(-c4ccc(F)cc4)c3c2=O)cc1OC	M1 ag 18.2
CC(C)(C)n1nnnc1C(c1ccccc1)N1CCN(c2ncc(C(F)(F)F)cc2Cl)CC1 (stereo not given)	none (no result: M1 antag, M1 ag, M1 PAM)
CC(CN1CCCCC1)OC(=O)c1ccc2c(c1)OCO2 (stereo not given)	none
CCOC(=O)C1CCN(CC(C)(C)NS(=O)(=O)c2ccccc2)CC1	CHO-K1 Ca ag 19
O=S(=O)(NCc1ccc(F)cc1)c1ccc(-n2cccn2)cc1	none
C=C[C@H]1CN2CC[C@H]1C[C@@H]2[C@@H](O)c1ccnc2ccc(OC)cc12	CHO-K1 Ca antag 25!
CCOC(=O)CCNC(=O)N1CCCC(C(=O)c2cc(C)c(OC)c(C)c2)C1 (stereo not given)	none
Cc1ccc(S(=O)(=O)Nc2ccccc2C(=O)Nc2nc(-c3ccc(F)cc3)cs2)cc1	CHO-K1 Ca antag 26, CHO-K1 Ca ag 16
CC1=C2C3OC(=O)C(C)C3CCC2(C)C=C(Cl)C1=O (stereo not given)	none
CC1Cc2nc(SCC(=O)c3ccccc3)n(Cc3ccccc3)c(=O)c2S1 (stereo not given)	none
CCCCOC(=O)c1ccc(O)cc1	none
Cc1ccc(C)c(S(=O)(=O)N2CCN(c3nc(-c4cccnc4)nc4ccccc34)CC2)c1	M1 antag 27
COc1ccc(CCN(C)C2CCCN(S(=O)(=O)c3ccccc3F)C2)cc1OC (stereo not given)	none
Cc1nc2c(-c3ccc(F)cc3)c(C)nn2c(C)c1CCC(=O)Nc1ccccc1	none
CC1CN(C(=O)COC(=O)/C=C/c2ccc(C(F)(F)F)cc2)CC(C)O1 (stereo not given)	none
CN(C1CCCCC1)S(=O)(=O)c1ccc2c(c1)CCC(=O)N2	none
CCOC(=O)c1[nH]c2ccccc2c1CCCN1C(=O)c2ccccc2C1=O	M1 antag 89.0
CC1CCCCN1C/C=C/c1ccccc1[N+](=O)[O-] (stereo not given)	M1 antag 86
CCNC(=O)C1(C)CCCN1C(=O)c1ccc2c(c1)OCO2 (stereo not given)	none
Cc1ccc(S(=O)(=O)Nc2ccc3c(c2)C(=O)N([C@@H](C)CO)C[C@@H](C)[C@@H](CN(C)S(=O)(=O)c2ccccc2)OCCCC[C@H](C)O3)cc1	CHO-K1 Ca antag 24
Cc1cc([N+](=O)[O-])ccc1NC(=O)C(C)[n+]1ccccc1 (stereo not given)	M1 antag 26.7
CCN=C(NCC)SC1CC(=O)N(c2cccc(OCC)c2)C1=O (stereo not given)	CHO-K1 Ca antag 29.7, M1 antag 43.6
CC(Oc1ccccc1)C(=O)Nc1ccc(S(=O)(=O)N2CCCC2)cc1 (stereo not given)	none
CCOC(=O)C1CCCN(Cc2ccc(O)c(OC)c2)C1 (stereo not given)	M1 ag 23.5
Cc1ccc(S(=O)(=O)N2CCOCC2)cc1NC(=O)COC(=O)c1ccc(Cl)nc1	none
CN(C)S(=O)(=O)N1CCN(c2cccc(Cl)c2)CC1	none
Nn1cnc2c(c1=O)C1(CCCCC1)Cc1ccccc1-2	none
